The record followed here is PubChem BioAssay (NCI).

Structures are written as SMILES. About 83,000 compounds went through this panel and 20% of them were active in at least one assay; those are over-represented in the sample as a whole.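 Values shown are percent growth following 48 h exposure of cells in 96-well plates to a single concentration of compound; below 10 was considered active.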 Values without a mark were called inactive. The source made the active and inactive calls.

The assay deals with HCC-2998 colon. The assay is described as follows: NCI-60 one-dose screen, 48 h (100 = growth as untreated, 0 = no growth, -100 = all killed). Conditions: 10 µM unless noted. As to the method:
Growth inhibition of the HCC-2998 human tumor cell line is measured as a screen for anti-cancer activity. Cells are grown in 96 well plates and exposed to the test compound for 48 hours. Compounds are tested at a single concentration, which is 10^-5 M for most compounds. The reported endpoint is percent growth (GI% or GIPRCNT), where numbers from 0 - 100% represent growth inhibition, and numbers from -100% - 0 represent cell death. For example, a value of 40 represents 60% growth inhibition. A value of 0 means no net growth occurred over the course of the experiment. A value of -40 indicates 40% of cells at the beginning of the experiment died by the end of the experiment. A value of -100 means all cells are dead at the end of the experiment.
NCI-60 Human Tumor Cell Lines Screen was performed using the standard one-dose NCI protocol, which is described in more detail at https://dtp.cancer.gov/discovery_development/nci-60/default.htm.
Compounds with GIPRCNT values below 10 were considered active. Activity score was based on GIPRCNT using the following formula: […]
Score is 0 for GIPRCNT values of 100 or above, 50 for GIPRCNT values of 0, and 100 for GIPRCNT values of -100.
For `COc1cc(C2Nc3ccccc3S2)cc(CN2CCOCC2)c1O` (stereo not given), the growth was 86.4%.

On to `O=C1C=CC(=O)N1c1cccc(N2C(=O)C=CC2=O)c1`, for which the growth is 130%.

On to `Cc1ccc(NC(=O)c2[nH]c(SCCN(C)C)nc2-c2ccc(F)cc2)cc1C#Cc1cnc2cccnn12`, for which the growth is 96.3%.

Turning to `NCCCOc1cc2ccccc2cc1C(=O)NCCCOc1cc2ccccc2cc1C(=O)Nc1ccc(Cl)cc1O`, the growth is -92.3% (active).

Consider `CCN(CC)CCCCCCCNc1cc(OC)cc2c(C)ccnc12`, for which the growth was 90.9%.

As for `NS(=O)(=O)c1ccc(N2N=C(c3ccc(Br)cc3)CC2c2cn(-c3ccccc3)nc2-c2ccc(Cl)cc2)cc1` (stereo not given), the growth is 77.8%.

As to `CCCCCCCCCCCCCCCCCC1=NC(C)(C)CN1C(C)(C)CO`, the growth was -100% (active).

`CC1=C(O)C(=O)C(c2c(C)cc(C)c(Br)c2C)=C(O)C1=O`: the growth was 63%.

Regarding `CCCNC(=S)N/N=C(\C)c1ccccn1`, the growth is 44.2%.

`Cc1ccc(Nc2nc(NCCO)c3ccccc3n2)cc1C`: the growth was 11.6%.

For `Nc1nc(N)c2c(n1)NC(c1sc(Cl)nc1Cl)CC(c1ccc3c(c1)OCO3)=N2` (stereo not given), the growth is 61.2%.

`CCc1oc2ccccc2c1C(=O)c1cc(I)c(O)c(I)c1`: the growth was 53.3%.

With `O=c1[nH]c2ccccc2n2cc3cccnc3c12`, the growth is 82.1%.

Consider `CCOC(=O)c1ccc(NCCC(=O)O)cc1`, for which the growth was 103%.

`Oc1ccc(Nc2ncnc3c2sc2ncccc23)cc1`: the growth is 69.4%.

With `Nc1cc2nc3ccccc3oc-2cc1=O`, the growth was 79.4%.

For `COC(=O)c1cc2oc(/C=N/NC(=O)c3cc4oc(-c5cccc(C(F)(F)F)c5)cc4[nH]3)cc2n1Cc1ccccc1`, the growth is 90.5%.

On to `C=CCn1c(C)nc2cc(Nc3nc(Nc4ccc5nc(C)n(CC=C)c5c4)nc4ccccc34)ccc21`, for which the growth is 104%.

Take `O=c1[nH]c2cc(Cl)c(Cl)cc2o1`: the growth was 117%.

Take `O=C1Cc2c([nH]c3ccc([N+](=O)[O-])cc23)-c2ccccc2N1`: the growth was -34.5% (active).

For the molecule `O=C(Nc1ccc2ncnc(Nc3ccc(F)c(Cl)c3)c2c1)c1cccs1`, the growth was 99.2%.

For the molecule `O=C(Cc1ccc(Nc2ccnc(C(F)(F)F)c2)cc1)N/N=C/c1ccccc1O`, the growth was 40.5%.

For `CCOC(=O)c1ccccc1SC(C[N+](=O)[O-])c1ccccc1` (stereo not given), the growth is 8.62% (active).

`COc1ccc(/C=c2\c(=O)n(-c3ccccc3)c3nn4c(=O)c(=O)[nH]nc4n23)cc1`: the growth is 108%.

In the case of `c1ccc(C2=Nc3ccccc3SC2)cc1`, the growth was 104%.

Turning to `N#CC1=C(N)Oc2nc[nH]c(=O)c2C1c1cccs1` (stereo not given), the growth is 114%.

On to `Oc1ccc(CCCCCCc2ccc(O)cc2)cc1`, for which the growth was 92.3%.

With `COc1cc(C2CC(c3cccc(Nc4ccnc5cc(Cl)ccc45)c3)=NN2c2ccccc2)cc(OC)c1OC` (stereo not given), the growth was 91.8%.

For `CCCCCCCCCCCC1=NC(C)(C)CN1C(C)(C)CO`, the growth is -75.5% (active).

For the molecule `C/C(=N\OC(=O)Nc1cccc(Cl)c1)c1ccccc1`, the growth is 116%.

In the case of `CCCCCCCCCCCCCCC(C(=O)OCC)C(=O)OCC`, the growth is 106%.

With `Cc1ccc(CSCc2ccc(C(=O)NC3CC3)o2)cc1`, the growth is 31.6%.

Regarding `CC1(C)C(N(O)C(=O)Nc2ccc(Cl)cc2)N(c2ccc(Cl)cc2)C(=O)N1CC(=O)N/N=C/C=C/c1ccc([N+](=O)[O-])o1` (stereo not given), the growth is -90.6% (active).

Turning to `COc1cc(C2C=C(C)N=C3SC=NN32)cc(OC)c1OC` (stereo not given), the growth is 102%.

As for `Cc1cc(C)cc(CCCCCCCCCCCCCCCCCC(=O)O)c1`, the growth was 102%.

For `Nc1nc2ccc([C@@H]3Nc4ccc5[nH]ncc5c4[C@H]4[C@H]5CCC(C5)[C@H]43)cc2s1`, the growth is 49.3%.

For the molecule `CCCCNCC(O)c1cc2c(Cl)cc(Cl)cc2c2cc(C(F)(F)F)ccc12` (stereo not given), the growth was -72% (active).

As to `O=C(C=P(c1ccccc1)(c1ccccc1)c1ccccc1)CCl`, the growth was -21.6% (active).

`COc1ccc(-c2nsc3c2NC(=O)CC3c2cccc(F)c2)cc1` (stereo not given): the growth was 78.5%.

With `OC(c1cc(-c2ccc(C(F)(F)F)cc2)nc(-c2ccc(C(F)(F)F)cc2)c1)C1CCCCN1` (stereo not given), the growth was -70.8% (active).
